High-throughput results deposited in PubChem by ICCB-Longwood Screening Facility, Harvard Medical School.
This excerpt belongs to a sample that is enriched for hits.
Anaer choline gr – blocks anaerobic gram-negative growth on choline; Gram-negative bacterium anaerobic choline minimal medium, absorbance growth; hits give low values; calls only; 0.2% of 55,000 active; call rule not given here
Each line names hits and unclear results; the compound was inactive in the other large screens; ! = not active in a repeat.

O=c1onc2n1-c1cc(Br)ccc1OC2	Anaer choline gr active
Cc1noc(C(=O)N2CCCCC2C)c1Cl (stereo not drawn)	none
CC1(C)S[C@@H]2[C@H](NC(=O)Cc3ccccc3)C(=O)N2[C@H]1C(=O)O	none
OCC1O[C@H]([S-])[C@@H](O)C(O)[C@@H]1O.[Au+] (stereo partly drawn)	Anaer choline gr active
CCN(CC)CCCNC(=O)CCCN1C(=O)c2cccnc2Oc2ccc(Cl)cc21	none
NC(N)=N/N=C/c1c(Cl)cccc1Cl	Anaer choline gr active!
Cc1ccc(-c2noc(-c3scc(-c4cccc(C)c4)c3-n3cccc3)n2)cc1	none
CCCCC/C=C\C/C=C\C/C=C\C/C=C\CCCC(=O)O	none
Cc1nc2scc(C)n2c(=O)c1NC(=O)C(C)C	none
O=[N+]([O-])c1ccc2c(c1)S(=O)(=O)C=C2	Anaer choline gr active!
CCCCC/C=C\C/C=C\CCCCCCCC(N)=O	none
CCN1CCN(C(=O)CNC(=O)N2CCSc3nc(C)cc(C)c32)CC1	none
Cc1cccc(-c2cc(N3CCN(S(=O)(=O)c4ccc(Br)cc4)CC3)ncn2)c1	none
CC(=O)NC(C)c1nc(-c2ccccc2Cl)no1 (stereo not drawn)	none
O=C(CC1(CC2=NS(=O)(=O)c3ccccc3N2)CCCC1)NCCc1ccc(Cl)cc1	none
CCc1ccc(OCc2nc(CCN(C)C(=O)Nc3ccc(C(=O)OC)cc3)no2)cc1	Anaer choline gr active
Cn1cc(C2=C(c3cn(CCCSC(=N)N)c4ccccc34)C(=O)NC2=O)c2ccccc21	none
Cc1cc(N2CCCC2)nc(N2CCN(S(=O)(=O)c3ccc(Br)cc3)CC2)n1	Anaer choline gr active
O=C1Nc2ccccc2C1Cc1ccccc1F (stereo not drawn)	none
Cc1ccc(-c2noc3ncnc(N4CCC(C(=O)N(C)c5cc(C)ccc5C)CC4)c23)cc1	none
c1ccc(-n2ccnc2SCc2nc(-c3ccc4c(c3)OCO4)no2)cc1	none
CCn1c(=O)c(-c2noc(CCC(=O)Nc3ccccc3F)n2)nn(-c2ccccc2)c1=O	none
CN1CCCN(c2ccc(NC(=O)c3ccccc3Cl)c(C(=O)O)c2)CC1	none
O=C(Nc1ccc(N2CCC(Cc3ccccc3)CC2)cc1C(=O)O)c1ccccc1Cl	Anaer choline gr active
NC[C@@H]1O[C@H](c2ccccc2)Cc2c1ccc(O)c2O	none
Cc1cc(NC(=O)c2cnccn2)ccc1-c1nc2ccccc2s1	none
CCc1ccc2c(c1)[C@H]1OCCC[C@H]1C(c1ccc(OC)c(C)c1)N2 (stereo partly drawn)	none
CCCCS(=O)(=O)N1CCCN(C2=NS(=O)(=O)C(c3ccc(C)cc3)=C2C)CC1	none
O=C(COc1ccc(-c2cnc3ccccc3n2)cc1)Nc1cc(F)ccc1F	none
Oc1ccc(C2NCCc3c2[nH]c2ccc(Cl)cc32)cc1O (stereo not drawn)	none
COc1ccc(C2CC(=O)c3cnc4c(-c5ccc(F)cc5)c(C)nn4c3C2)cc1OC (stereo not drawn)	none
CC(=O)Nc1sc2c(c1-c1nc3ccccc3s1)CCN(C(C)C)C2	none
Cn1nc(CO)c2c1CCN(Cc1ccc(Br)o1)C2	none
CC(C)c1nnc(-c2ccc(S(=O)(=O)N3CCN(C(C)C)CC3)o2)o1	none
CNc1oc(-c2ccc(S(=O)(=O)N3CCCCC3)cc2)nc1C#N	none
O=C1CCCN1CCCNc1nc(C2CC2)nc2c1CCC2	none
O=C(NCC(c1ccc(Cl)cc1)N1CCOCC1)c1cc(-c2ccc(Br)cc2)on1 (stereo not drawn)	none
CC(C)CNC(=O)N1CCC(N2CCN(Cc3cccc(F)c3)C(=O)C2=O)CC1	none
CCSc1nc2ccc(NS(=O)(=O)c3cccc4nsnc34)cc2s1	none
CC1CCCN(c2ccc(NC(=O)c3ccccc3Cl)c(C(=O)O)c2)C1 (stereo not drawn)	Anaer choline gr active
Cc1cccc(-c2noc(CSc3ccc(-c4ccccc4)nn3)n2)c1	none
COc1ccc2[nH]c3c(c2c1)CCNC3c1cccc(O)c1 (stereo not drawn)	none
Cc1onc(-c2ccccc2Cl)c1C(=O)N[C@@H]1C(=O)N2[C@@H]1SC(C)(C)[C@@H]2C(=O)O	Anaer choline gr active
CC1Cc2cc(S(=O)(=O)CCC(=O)N3CCN(c4ccccc4)CC3)ccc2N1C(=O)C1CC1 (stereo not drawn)	none
CCOC(=O)c1ccccc1NC(=O)Cn1c(=O)c(CNc2ccc(C)cc2)cc2ccc(OC)cc21	none
CCCCCCCCCCCCC(O)C(=O)O (stereo not drawn)	none
COc1ccc2c(c1)C=C(C(=O)Nc1ccc(-n3cnnn3)cc1)C=CO2	none
Cn1c(-c2nnc(SCC(=O)Nc3ccc4c(c3)OCO4)o2)cc2ccccc21	none
O=C(C1CC(c2ccc(F)cc2)=NO1)N1CCOCC1 (stereo not drawn)	none
CCOc1ccc(S(=O)(=O)[C@H]2CS(=O)(=O)C[C@@H]2NCCc2c[nH]c3ccccc23)cc1	none
CCOC(=O)c1cc2ccsc2n1CC(=O)N(CC)c1ccccc1	none
CCC(=O)Nc1ccccc1-c1nnc(SC(C)C(=O)Nc2ccccc2)[nH]c1=O (stereo not drawn)	none
